According to the supplement of paper PMC10849652:
About 7,900 targets were measured; listed, in parts, are those with a hit and a random draw of the rest. About 0.6% of all pairs of compound and target were hits.

Assays:
Test in all cases: log2 fold change, soluble protein after heating vs DMSO (PISA); higher = thermal stabilisation; K562 cells, 10 uM, 30 min; active = over 0.2 and 3.5 SD of the protein, either way, in both replicates (recomputed)
[1] = compound: C#Cc1cccc(Nc2ncnc3cc(OCCOC)c(OCCOC)cc23)c1 [erlotinib]
Procedure, shortened: (§1)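 Soluble protein was quantified by TMTpro 16plex LC-MS/MS after channel sums were equalised. It was obtained as the supernatant after 21,000xg for 90 min from pooled aliquots of K562 cells (2×10^6 cells/mL, 10 μM compound, 30 min) heated for 3 min across 48°C-58°C and extracted in PBS with 0.5% NP-40 at 4°C. Thermal stability values are relative to control samples and come from duplicates. They are given as log2 fold changes.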

[2] = compound: C/C(=N\NC(=O)C1=CC(=CC=C1)S(=O)(=O)N2CCOCC2)/C3=C(C=CC(=C3)Cl)O
Procedure, shortened: as §1

[3] = compound: C1=CC(=C(C=C1Cl)C2=NC3=NC=CN=C3C(=N2)NC4=CC=NC=C4)F
Procedure, shortened: as §1

[4] = compound: C1=CC(=CC=C1C2=NC3=C(N2)C=C(C=C3)C(=O)N)OC4=CC=C(C=C4)Cl
Procedure, shortened: as §1

[5] = compound: C1=CC2=C(C=CC(=C2)/C=C\3/C(=O)NC(=NCC4=CC=CS4)S3)N=C1
Procedure, shortened: as §1

[6] = compound: C1=CC2=NC=CN=C2C=C1/C=C/3\C(=O)NC(=O)S3
Procedure, shortened: as §1

[7] = compound: C1=CC=C(C=C1)C2=NC(=C(N2)C3=CC=NC=C3)C4=CC(=C(C=C4)Cl)O
Procedure, shortened: as §1

[8] = compound: C1=CC=C2C(=C1)C3=NNC4=CC=CC(=C43)C2=O
Procedure, shortened: as §1

[9] = compound: C1CCN(C1)C(=O)NC2=CC=CC(=C2)NC3=NC=C(C(=N3)NCCC4=CN=CN4)Br
Procedure, shortened: as §1

[10] = compound: C1CN(CCC1(CC2=CC=C(C=C2)Cl)N)C3=NC=NC4=C3C=CN4
Procedure, shortened: as §1

Measured: log2 fold change

RRP36 (UniProt Q96EU6)
inactive: [1] -0.192 | [2] -0.147 | [3] -0.586 | [4] -0.005 | [5] -0.133 | [6] -0.06 | [7] 0.019 | [8] 0.012 | [9] 0.045 | [10] -0.146

RDH10 (UniProt Q8IZV5)
inactive: [1] 0.122 | [2] 0.065 | [3] 0.024 | [4] 0.003 | [5] 0.204 | [6] -0.035 | [7] 0.077 | [8] 0.039 | [9] -0.008 | [10] 0.235

RIPK1 (UniProt Q13546)
inactive: [1] 0.013 | [2] -0.008 | [3] -0.028 | [4] 0 | [5] 0.068 | [6] -0.016 | [7] 0.004 | [8] 0.219 | [9] 0.002 | [10] -0.015

RAD50 isoform 2 (UniProt Q92878)
inactive: [1] 0.02 | [2] 0.034 | [3] 0.076 | [4] 0.001 | [5] 0.029 | [6] 0 | [7] 0.02 | [8] 0.015 | [9] -0.034 | [10] 0.029

RBM33 (UniProt Q96EV2)
UniProt Q96EV2, sequence (Q96EV2 whole entry, looked up): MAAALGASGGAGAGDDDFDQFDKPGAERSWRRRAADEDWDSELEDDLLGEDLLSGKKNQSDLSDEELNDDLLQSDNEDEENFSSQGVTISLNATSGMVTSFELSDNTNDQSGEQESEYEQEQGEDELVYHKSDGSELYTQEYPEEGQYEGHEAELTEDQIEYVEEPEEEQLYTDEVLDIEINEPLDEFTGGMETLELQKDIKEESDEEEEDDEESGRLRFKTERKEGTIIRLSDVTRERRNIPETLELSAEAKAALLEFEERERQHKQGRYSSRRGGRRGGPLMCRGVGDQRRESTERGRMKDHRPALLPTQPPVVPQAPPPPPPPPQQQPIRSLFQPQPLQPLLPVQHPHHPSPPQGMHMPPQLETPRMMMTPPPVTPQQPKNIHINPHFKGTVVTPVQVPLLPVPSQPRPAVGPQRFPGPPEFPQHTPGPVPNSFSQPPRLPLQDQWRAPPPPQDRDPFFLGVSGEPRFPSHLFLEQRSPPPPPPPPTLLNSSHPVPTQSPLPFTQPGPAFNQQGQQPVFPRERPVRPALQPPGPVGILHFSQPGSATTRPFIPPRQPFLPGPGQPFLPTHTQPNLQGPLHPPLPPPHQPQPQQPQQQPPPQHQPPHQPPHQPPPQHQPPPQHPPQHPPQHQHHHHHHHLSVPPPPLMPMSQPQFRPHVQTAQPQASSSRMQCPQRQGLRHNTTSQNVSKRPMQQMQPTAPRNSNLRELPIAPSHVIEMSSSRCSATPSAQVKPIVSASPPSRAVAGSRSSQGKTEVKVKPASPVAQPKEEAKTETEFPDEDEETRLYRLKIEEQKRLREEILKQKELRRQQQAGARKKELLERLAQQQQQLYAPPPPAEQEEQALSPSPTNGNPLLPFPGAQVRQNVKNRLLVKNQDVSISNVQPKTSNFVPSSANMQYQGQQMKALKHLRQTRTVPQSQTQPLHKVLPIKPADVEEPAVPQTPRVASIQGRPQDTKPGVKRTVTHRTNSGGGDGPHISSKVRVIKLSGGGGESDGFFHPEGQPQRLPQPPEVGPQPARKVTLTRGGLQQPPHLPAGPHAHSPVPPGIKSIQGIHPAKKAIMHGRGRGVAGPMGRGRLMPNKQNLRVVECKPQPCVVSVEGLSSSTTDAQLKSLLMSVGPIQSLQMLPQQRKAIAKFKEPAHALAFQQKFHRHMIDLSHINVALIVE
inactive: [1] 0.017 | [2] 0.04 | [3] -0.022 | [4] -0.011 | [5] 0 | [6] 0.01 | [7] 0.001 | [8] -0.114 | [9] 0.034 | [10] 0.038

SH3GLB2 (UniProt Q9NR46)
inactive: [1] 0.048 | [2] 0.081 | [3] -0.044 | [4] -0.021 | [5] 0 | [6] 0.01 | [7] -0.033 | [8] -0.021 | [9] -0.022 | [10] -0.013

SDHC (UniProt Q99643)
inactive: [1] -0.017 | [2] 0.033 | [3] -0.015 | [4] 0.033 | [5] -0.013 | [6] 0.17 | [7] 0.104 | [8] 0.102 | [9] 0.008 | [10] 0.02

RPS6KA1 isoform 2 (UniProt Q15418)
active: [8] -0.377
inactive: [1] -0.032 | [2] 0.104 | [3] -0.082 | [4] 0.107 | [5] 0.034 | [6] 0.039 | [7] -0.135 | [9] -0.093 | [10] 0.023

RRAS2 isoform 4 (UniProt P62070)
UniProt P62070, sequence (P62070 whole entry, looked up): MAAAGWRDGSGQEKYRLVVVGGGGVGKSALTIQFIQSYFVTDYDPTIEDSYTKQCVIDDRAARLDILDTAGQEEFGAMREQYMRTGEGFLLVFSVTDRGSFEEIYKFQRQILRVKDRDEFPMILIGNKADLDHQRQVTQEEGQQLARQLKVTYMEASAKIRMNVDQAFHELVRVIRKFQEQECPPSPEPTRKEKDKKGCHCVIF
inactive: [1] 0.002 | [2] -0.076 | [3] -0.046 | [4] 0.015 | [5] -0.006 | [6] 0.038 | [7] -0.015 | [8] -0.059 | [9] -0.085 | [10] 0.093

RPS18 (UniProt P62269)
inactive: [1] -0.126 | [2] -0.088 | [3] -0.211 | [4] 0.039 | [5] -0.037 | [6] -0.089 | [7] -0.024 | [8] 0 | [9] 0.097 | [10] -0.144

RPS4X (UniProt P62701)
inactive: [1] -0.177 | [2] -0.092 | [3] -0.37 | [4] 0.054 | [5] -0.042 | [6] -0.033 | [7] -0.043 | [8] 0.043 | [9] 0.076 | [10] -0.221

RDH13 (UniProt Q8NBN7)
UniProt Q8NBN7, sequence (Q8NBN7 whole entry, looked up): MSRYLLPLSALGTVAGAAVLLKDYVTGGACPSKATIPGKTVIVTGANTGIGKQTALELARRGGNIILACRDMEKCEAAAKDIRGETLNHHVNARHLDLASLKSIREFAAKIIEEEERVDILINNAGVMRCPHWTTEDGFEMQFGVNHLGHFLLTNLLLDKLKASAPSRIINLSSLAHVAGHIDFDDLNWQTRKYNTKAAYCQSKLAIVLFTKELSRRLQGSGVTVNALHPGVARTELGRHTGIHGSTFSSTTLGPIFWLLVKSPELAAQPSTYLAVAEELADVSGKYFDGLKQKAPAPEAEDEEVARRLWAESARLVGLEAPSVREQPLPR
inactive: [1] 0.019 | [2] -0.004 | [3] 0.082 | [4] 0.01 | [5] 0.127 | [6] -0.024 | [7] 0.005 | [8] 0.007 | [9] 0.05 | [10] 0.007

RRP12 (UniProt Q5JTH9)
UniProt Q5JTH9, sequence (Q5JTH9 whole entry, looked up): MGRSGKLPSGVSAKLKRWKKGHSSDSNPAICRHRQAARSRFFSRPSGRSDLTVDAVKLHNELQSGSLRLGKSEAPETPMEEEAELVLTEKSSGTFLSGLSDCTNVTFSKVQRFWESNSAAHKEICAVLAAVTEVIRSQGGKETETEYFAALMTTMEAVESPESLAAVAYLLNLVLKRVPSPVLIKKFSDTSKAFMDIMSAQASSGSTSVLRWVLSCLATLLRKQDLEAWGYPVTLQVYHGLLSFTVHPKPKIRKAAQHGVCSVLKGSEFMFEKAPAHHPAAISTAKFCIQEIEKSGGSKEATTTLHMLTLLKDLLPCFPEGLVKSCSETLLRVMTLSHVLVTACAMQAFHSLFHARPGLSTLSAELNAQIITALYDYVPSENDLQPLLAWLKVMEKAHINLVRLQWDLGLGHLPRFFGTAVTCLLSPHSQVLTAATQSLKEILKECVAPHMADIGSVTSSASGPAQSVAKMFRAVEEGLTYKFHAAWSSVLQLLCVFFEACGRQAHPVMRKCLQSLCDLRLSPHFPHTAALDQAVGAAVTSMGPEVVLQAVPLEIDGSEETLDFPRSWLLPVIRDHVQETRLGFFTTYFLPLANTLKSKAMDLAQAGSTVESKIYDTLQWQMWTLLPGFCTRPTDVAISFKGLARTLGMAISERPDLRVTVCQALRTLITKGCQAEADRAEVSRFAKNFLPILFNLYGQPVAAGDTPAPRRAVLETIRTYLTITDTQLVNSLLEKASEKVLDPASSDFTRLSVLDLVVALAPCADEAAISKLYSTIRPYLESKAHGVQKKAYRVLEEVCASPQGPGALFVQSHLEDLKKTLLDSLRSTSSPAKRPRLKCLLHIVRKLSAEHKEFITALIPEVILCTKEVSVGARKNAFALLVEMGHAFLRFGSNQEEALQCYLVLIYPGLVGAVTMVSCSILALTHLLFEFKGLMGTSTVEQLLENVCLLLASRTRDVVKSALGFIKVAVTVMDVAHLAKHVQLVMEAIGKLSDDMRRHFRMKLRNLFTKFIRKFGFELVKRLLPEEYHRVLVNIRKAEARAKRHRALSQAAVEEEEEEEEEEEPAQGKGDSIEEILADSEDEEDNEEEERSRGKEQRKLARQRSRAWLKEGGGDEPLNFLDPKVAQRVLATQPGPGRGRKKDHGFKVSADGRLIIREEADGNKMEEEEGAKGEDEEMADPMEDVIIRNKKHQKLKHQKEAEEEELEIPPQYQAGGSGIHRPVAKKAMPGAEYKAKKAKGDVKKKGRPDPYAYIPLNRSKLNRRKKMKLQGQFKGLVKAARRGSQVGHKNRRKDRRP
inactive: [1] 0.074 | [2] -0.3 | [3] -0.172 | [4] 0.028 | [5] -0.04 | [6] 0.038 | [7] 0.166 | [8] 0.205 | [9] 0.079 | [10] 0.054

RPS20 isoform 2 (UniProt P60866)
inactive: [1] -0.129 | [2] -0.082 | [3] -0.171 | [4] 0.023 | [5] -0.004 | [6] -0.068 | [7] -0.04 | [8] -0.025 | [9] 0.05 | [10] -0.159

SERINC3 (UniProt Q13530)
UniProt Q13530, sequence (Q13530 whole entry, looked up): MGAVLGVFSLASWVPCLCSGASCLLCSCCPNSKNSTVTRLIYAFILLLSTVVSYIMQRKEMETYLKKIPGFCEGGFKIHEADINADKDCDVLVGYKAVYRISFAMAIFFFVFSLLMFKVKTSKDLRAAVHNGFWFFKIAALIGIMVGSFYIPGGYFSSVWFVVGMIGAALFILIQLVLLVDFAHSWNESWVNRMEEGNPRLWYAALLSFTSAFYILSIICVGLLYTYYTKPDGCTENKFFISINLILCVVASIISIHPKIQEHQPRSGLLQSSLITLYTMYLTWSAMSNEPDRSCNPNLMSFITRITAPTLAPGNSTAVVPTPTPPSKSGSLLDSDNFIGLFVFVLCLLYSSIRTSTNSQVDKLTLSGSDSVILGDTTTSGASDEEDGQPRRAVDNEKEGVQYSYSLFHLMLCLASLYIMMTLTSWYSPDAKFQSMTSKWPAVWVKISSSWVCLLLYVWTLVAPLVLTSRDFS
inactive: [1] -0.051 | [2] 0.016 | [3] -0.064 | [4] 0.041 | [5] -0.043 | [6] 0.063 | [7] 0.006 | [8] 0.029 | [9] 0.007 | [10] 0.06

RANBP2 (UniProt P49792)
inactive: [1] -0.107 | [2] 0.007 | [3] 0.062 | [4] 0.081 | [5] 0.082 | [6] 0.003 | [7] -0.007 | [8] -0.028 | [9] 0.005 | [10] 0

SLBP (UniProt Q14493)
UniProt Q14493, sequence (Q14493 whole entry, looked up): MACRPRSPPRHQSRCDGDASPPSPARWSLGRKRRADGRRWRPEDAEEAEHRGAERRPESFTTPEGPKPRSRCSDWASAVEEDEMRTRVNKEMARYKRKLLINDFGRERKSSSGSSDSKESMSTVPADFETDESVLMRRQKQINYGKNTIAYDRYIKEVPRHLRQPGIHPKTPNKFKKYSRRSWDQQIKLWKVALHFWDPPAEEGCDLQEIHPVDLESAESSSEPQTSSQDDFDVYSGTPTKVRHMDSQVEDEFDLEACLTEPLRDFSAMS
inactive: [1] 0.006 | [2] 0.03 | [3] -0.058 | [4] 0.019 | [5] -0.111 | [6] 0.035 | [7] 0.005 | [8] 0.008 | [9] 0.008 | [10] -0.039

RCN3 (UniProt Q96D15)
inactive: [1] 0.033 | [2] 0.013 | [3] 0.058 | [4] 0.048 | [5] 0.03 | [6] -0.029 | [7] -0.057 | [8] -0.023 | [9] 0.07 | [10] -0.103

RPL31 (UniProt P62899)
inactive: [1] -0.145 | [2] -0.174 | [3] -0.444 | [4] 0.055 | [5] -0.052 | [6] -0.02 | [7] -0.047 | [8] -0.011 | [9] 0.087 | [10] -0.215

SCG3 (UniProt Q8WXD2)
UniProt Q8WXD2, sequence (Q8WXD2 whole entry, looked up): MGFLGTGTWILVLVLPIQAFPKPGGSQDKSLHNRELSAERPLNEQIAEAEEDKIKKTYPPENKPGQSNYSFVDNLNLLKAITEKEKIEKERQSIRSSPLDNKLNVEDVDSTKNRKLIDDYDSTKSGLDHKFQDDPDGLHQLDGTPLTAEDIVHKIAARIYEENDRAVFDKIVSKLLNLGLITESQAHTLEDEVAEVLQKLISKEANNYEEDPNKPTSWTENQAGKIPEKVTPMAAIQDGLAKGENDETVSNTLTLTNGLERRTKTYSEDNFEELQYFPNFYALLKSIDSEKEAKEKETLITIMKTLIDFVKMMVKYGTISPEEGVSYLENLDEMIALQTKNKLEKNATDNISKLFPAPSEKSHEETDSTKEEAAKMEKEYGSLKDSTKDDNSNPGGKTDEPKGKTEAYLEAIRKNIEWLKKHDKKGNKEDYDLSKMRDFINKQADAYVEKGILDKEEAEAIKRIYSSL
inactive: [1] -0.076 | [2] 0.141 | [3] 0.023 | [4] 0.088 | [5] 0.09 | [6] -0.015 | [7] 0.103 | [8] -0.094 | [9] -0.05 | [10] 0.036

RETREG3 (UniProt Q86VR2)
inactive: [1] 0.004 | [2] 0.072 | [3] 0.037 | [4] 0.031 | [5] -0.053 | [6] 0.07 | [7] 0.062 | [8] -0.087 | [9] -0.029 | [10] 0.032

RAB9A (UniProt P51151)
UniProt P51151, sequence (P51151 whole entry, looked up): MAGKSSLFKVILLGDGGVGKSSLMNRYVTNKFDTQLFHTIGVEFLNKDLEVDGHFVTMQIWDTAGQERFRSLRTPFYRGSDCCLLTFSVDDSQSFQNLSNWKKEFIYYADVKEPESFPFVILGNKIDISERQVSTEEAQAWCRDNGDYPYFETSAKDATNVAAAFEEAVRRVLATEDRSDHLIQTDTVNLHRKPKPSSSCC
inactive: [1] 0.037 | [2] 0.05 | [3] 0.017 | [4] 0.016 | [5] 0.046 | [6] -0.022 | [7] -0.005 | [8] -0.01 | [9] 0.017 | [10] 0.056

RBM4 (UniProt Q9BWF3)
inactive: [1] 0.02 | [2] 0 | [3] -0.102 | [4] 0.011 | [5] -0.012 | [6] 0.054 | [7] -0.041 | [8] -0.035 | [9] 0.012 | [10] -0.009

RAB3IL1 (UniProt Q8TBN0)
inactive: [1] -0.007 | [2] -0.007 | [3] 0.057 | [4] 0.005 | [5] 0.019 | [6] 0.019 | [7] -0.02 | [8] -0.039 | [9] -0.004 | [10] -0.013

RSL1D1 (UniProt O76021)
inactive: [1] -0.115 | [2] -0.156 | [3] -0.504 | [4] 0.073 | [5] -0.054 | [6] 0.057 | [7] -0.141 | [8] -0.086 | [9] 0.016 | [10] -0.193

RAB5IF isoform 5 (UniProt Q9BUV8)
active: [7] 0.373
inactive: [1] 0.071 | [2] 0.093 | [3] 0.098 | [4] 0.055 | [5] -0.061 | [6] 0.112 | [8] 0.036 | [9] 0.027 | [10] 0.267

SLC1A3 (UniProt P43003)
UniProt P43003, sequence (P43003 whole entry, looked up): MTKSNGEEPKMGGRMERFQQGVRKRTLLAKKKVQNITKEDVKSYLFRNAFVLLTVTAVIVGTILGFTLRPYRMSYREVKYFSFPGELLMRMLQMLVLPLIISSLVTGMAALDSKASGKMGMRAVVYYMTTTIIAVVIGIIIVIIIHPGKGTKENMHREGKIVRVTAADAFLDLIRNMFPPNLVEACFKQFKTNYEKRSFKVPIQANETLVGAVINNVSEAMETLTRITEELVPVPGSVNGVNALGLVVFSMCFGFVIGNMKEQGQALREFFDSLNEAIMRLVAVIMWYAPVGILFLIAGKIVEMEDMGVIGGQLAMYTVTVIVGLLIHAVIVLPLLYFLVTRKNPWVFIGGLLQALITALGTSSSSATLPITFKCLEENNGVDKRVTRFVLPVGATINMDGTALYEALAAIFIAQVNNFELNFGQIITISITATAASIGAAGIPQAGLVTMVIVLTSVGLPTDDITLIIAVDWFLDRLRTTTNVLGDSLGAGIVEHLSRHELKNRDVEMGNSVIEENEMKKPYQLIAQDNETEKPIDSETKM
inactive: [1] 0.025 | [2] 0.017 | [3] 0.194 | [4] 0.053 | [5] -0.169 | [6] 0.001 | [7] 0.007 | [8] 0.012 | [9] 0.05 | [10] 0.163

RBM22 (UniProt Q9NW64)
inactive: [1] -0.013 | [2] -0.037 | [3] -0.061 | [4] -0.009 | [5] -0.117 | [6] 0.038 | [7] -0.084 | [8] -0.051 | [9] 0 | [10] 0.121

RNPS1 (UniProt Q15287)
inactive: [1] 0.008 | [2] 0.194 | [3] 0.06 | [4] 0.053 | [5] 0.164 | [6] 0.013 | [7] -0.022 | [8] -0.319 | [9] 0.048 | [10] -0.118

SENP6 (UniProt Q9GZR1)
active: [3] 0.237
inactive: [1] 0.028 | [2] 0.033 | [4] -0.049 | [5] -0.029 | [6] 0.08 | [7] -0.011 | [8] -0.078 | [9] -0.061 | [10] 0.049
